Assay results from PubChem BioAssay AID504329 (Southern Research Specialized Biocontainment Screening …, 2011).
“And” between values parts separate entries of the source, which are not always exact repeats. Identical values can stand only once. Hit rate of the full screen: of about 340,000 compounds, about 1,000 (0.29%) were called active. Cut-off read from the data, not from the text of the source: inconclusive = inhibition above about 27% without an active follow-up result; inactive = below that. These entries were drawn from the full list. Potency and affinity values are given separately.

assay: H1N1 influenza NS1A inhibitors, functional cell based assay (AID 504329); details: percent inhibition, at 12.5 µM, hits give high values

| SMILES | inhibition |
| --- | --- |
| CCN(CC)c1ccc(C(=S)NCc2ccccc2)cc1 | -0.32% (inactive) |
| CCN(CC)c1ccc(SS(=O)(=O)O)cc1 | -7.03% (inactive) and 0.65% (inactive) |
| CCN(CC)c1ccc(NC(=O)Nc2ccc(C(C)=O)cc2)cc1 | 7.64% (inactive) |
| CCN(CC)c1ccc(/C=C2\C(=O)c3ccc(C(=O)O)cc3C2=O)cc1 | 20.7% (inactive) |
| CCN(CC)c1ccccc1 | -3.57% (inactive) |
| CCN(CC)c1ccc(C(=O)O)cc1 | 15.6% (inactive) |
| COC(=O)C1=C(C)N(CCCC(=O)O)C(=O)NC1c1ccccc1OS(=O)(=O)c1ccc([N+](=O)[O-])cc1 (configuration not stated) | 13.1% (inactive) |
| Cc1cc(C)cc(NC(=O)COC(=O)CCc2ccc(S(=O)(=O)N3CCOCC3)cc2)c1 | 3.45% (inactive) |
| Cc1cccc2cc(C#N)c(SCC(=O)Nc3ccccc3N3CCOCC3)nc12 | -15.7% (inactive) |
| Cc1ccc([N+](=O)[O-])cc1S(=O)(=O)Nc1ccc(-c2ccc(N3CCOCC3)nn2)cc1 | -3.07% (inactive) |
| COCCCNC(=O)c1ccc2c3c(onc13)-c1ccccc1C2=O | 17.2% (inactive) |
| COC(CNC(=O)c1coc2nc3ccccc3nc12)OC | 17% (inactive) |
| CCOC(=O)N1CCN(C(=O)c2cn(CC)c3ccc(S(=O)(=O)N4CCC(C)CC4)cc3c2=O)CC1 | -9.88% (inactive) |
| C/C(CC(=O)Nc1ccccn1)=N\NC(=O)c1cnccn1 | -7.52% (inactive) |
| CCc1ccc(NC(=S)N(Cc2ccccc2)Cc2ccccn2)cc1 | 11.1% (inactive) |
| O=C(NN=C(c1ccccc1)c1ccccn1)c1ccccc1 | -14.3% (inactive) |
| CCOc1ccc(C(=O)N/N=C(\c2ccccc2)c2ccccn2)cc1 | -0.16% (inactive) |
| O=C(CCc1nnc(COc2ccccc2)o1)NCCc1cccs1 | -7.18% (inactive) |
| FC(F)(F)c1ccc(Cl)c(-n2c(-c3cc(C4CC4)[nH]n3)n[nH]c2=S)c1 | 8.02% (inactive) |
| CC(CC(=O)OCC(=O)NC1CCS(=O)(=O)C1)c1ccccc1 (configuration not stated) | 4% (inactive) |
| CC(=O)N(Cc1cccs1)Cc1cc2ccc(C)c(C)c2nc1Cl | -4.22% (inactive) |
| Cc1ccc2oc(Nc3nc(C)cc(C)n3)nc2c1 | -7.76% (inactive) |
| Cc1cc(C)nc(Nc2nc3ccccc3o2)n1 | -16.8% (inactive) |
| Cc1ccc2oc(Nc3nc(C)c(C)c(C)n3)nc2c1 | -16.7% (inactive) |

| SMILES | inhibition |
| --- | --- |
| Cc1nc(Nc2nc3ccccc3o2)nc(C)c1C | 5% (inactive) |
| CCCSc1nc2cc(C)c(C)cc2n1CC(C)O (configuration not stated) | -12.9% (inactive) |
| Cc1ccc(C(=O)Nc2cccc(C(F)(F)F)c2)cc1NC(=O)c1c[nH]c2cc(C(F)(F)F)ccc2c1=O | -5.49% (inactive) |
| CC(C)N(C(=O)CN1C(=O)NC2(CCCCCC2)C1=O)C(C)C | -2.18% (inactive) |
| Cc1cccc(C)c1NC(=O)c1sccc1SCC#N | -4.84% (inactive) |
| C[n+]1c2cc(N)ccc2cc2ccc(N)cc21 | -0.44% (inactive) and -3.15% (inactive) |
| CC[n+]1c(-c2ccccc2)c2cc(N)ccc2c2ccc(N)cc21 | 7.81% (inactive) |
| Cc1ccc2c(c1)c1c3n2CCN(C(=O)CCl)C3CCC1 (configuration not stated) | 1.19% (inactive) |
| Cc1ccc2c(c1)c1c3n2CCN(C(=O)CN2CCN(C)CC2)C3CCC1 (configuration not stated) | 7.29% (inactive) |
| COc1ccc(Nc2nc(N)nc(CSC(=S)N3CCN(C)CC3)n2)cc1 | -7.34% (inactive) |
| Cc1ccc(N=Nc2ccc(O)cc2)c(Br)c1 | 10.2% (inactive) |
| CN(C)c1ccc(N=Nc2ccc(S(N)(=O)=O)cc2)cc1 | 12.4% (inactive) |
| CN(C)c1cccc2cccc(N(C)C)c12 | 11.8% (inactive) |
| CN(C)c1ccc(C2Nc3cccc4cccc(c34)N2)cc1 | 1.96% (inactive) |
| Cc1ccc(S(=O)(=O)NCCSc2ncccn2)cc1 | 2.89% (inactive) |
| C=CCNC(=S)/C(=C(/[O-])c1ccc([N+](=O)[O-])cc1)[n+]1ccccc1 | -7.17% (inactive) |
| COc1ccc(C(=O)COC(=O)CCn2nnc(-c3cccc(O)c3OC)n2)cc1 | -2.1% (inactive) |
| CC(=O)Nc1ccc(S(=O)(=O)NC2=C(N3CCN(c4ccc(F)cc4)CC3)C(=O)c3ccccc3C2=O)cc1 | 27.2% (inactive) |
| NC(=O)C1CCN(C2=C(NS(=O)(=O)c3ccccc3)C(=O)c3ccccc3C2=O)CC1 | 24.5% (inactive) |
| CN1CCN(C2=C(NS(=O)(=O)c3ccccc3)C(=O)c3ccccc3C2=O)CC1 | -2.49% (inactive) |
| CC1CCCN(C2=C(NS(=O)(=O)c3ccc(Br)cc3)C(=O)c3ccccc3C2=O)C1 (configuration not stated) | 27.1% (inactive) |
| CC1CCN(C2=C(NS(=O)(=O)c3ccc(Cl)cc3)C(=O)c3ccccc3C2=O)CC1 | -3.44% (inactive) |
| CN(C(=O)c1cccs1)c1ccc(OCC(=O)N2CCC(C(N)=O)CC2)cc1 | -3.1% (inactive) |
